Most compounds without a hit are left out; they make up all but 1.2% or so of the library.
NS1 function inh = inhibitors of influenza NS1 protein function. Potency, µM (series often up to 46.1 µM), for the others: at the top dose activity, positive = more growth. 270,000 compounds, 0.4% hits; calls by dose curve; further: potency means the concentration at half of the fitted maximal effect; actives are rising curves; nearly all actives have a fitted effect of over 50% in size
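In this qHTS, NS1 from influenza A is expressed in budding yeast, where it slows growth. Cells are switched from glucose to 2% galactose medium (pH 6.0, -URA), treated with compound, and growth recovery is read at OD600.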
TbPYK inhibitor = inhibitors of Trypanosoma brucei pyruvate kinase; Potency, µM (highest dose often 76.8 µM), inactives show at the highest dose activity, negative = inhibition, actives largely listed as inhibitors; 410,000 compounds, 0.12% hits; TbPYK enzyme, Kinase-Glo Plus ATP luminescence, 45 min; AID 624173; Q57TT1; further: potency means the concentration at half of the fitted maximal effect; on the % scale 0 is the no-effect control and ±100 the full control effect; nearly all actives have a fitted effect of over 50% in size
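Readout: single end-point luminescence (Kinase-Glo Plus, 10 min). Reaction conditions were TbPYK/substrate plus 130 uM ADP, 45 min at RT, pH 7.2 TEA buffer. No-enzyme wells served as controls, and data were normalized before concentration-response fitting.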
FBPA Giardia inh = blocks Giardia fructose-bisphosphate aldolase activity; A8B2U2; purified Giardia FBPA; Potency, µM (series often up to 59.6 µM), without a hit: at the top dose activity, negative = inhibition, hits mostly inhibitors; 290,000 compounds, 0.71% hits; further: potency means the concentration at half of the fitted maximal effect; on the % scale 0 is the no-effect control and ±100 the full control effect; nearly all actives have a fitted effect of over 55% in size
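Giardia FBPA (40 nM reagent) was preincubated 10 min at RT with compound (up to 57.5 uM final), then substrate plus GAPDH/TPI/NAD/arsenate coupling system with diaphorase/resazurin was added; resorufin fluorescence (525/598 nm) was read after 20 min.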
AMA1 RON2 block = disrupts binding of P. falciparum AMA1 to RON2. Potency, µM (titrated, usually from 58.2 µM), inactives show at the highest dose activity change, negative = inhibition, most hits filed as inhibitors. 360,000 compounds, 0.2% hits. AlphaScreen AMA1-biotinylated RON2 peptide binding. AID 720542;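 further: potency means the concentration at half of the fitted maximal effect; 0% = vehicle wells and -100% = peptide control; nearly all actives have a fitted effect of over 45% in size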
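AMA1 (3D7) with his tag at 25 nM final met compounds first, then biotinylated RON2 peptide at 25 nM; detection used donor plus acceptor beads, 10 µg/mL apiece, read by AlphaScreen after 30 min at room temperature.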
LmPK inh = LmPK (Leishmania mexicana) enzyme inhibition. AID 1721. Potency, µM (top dose mostly 57.5 µM), inactives show at the highest dose activity change, negative = inhibition, hits mostly inhibitors. purified LmPK, Kinase-Glo ATP luminescence, 1 h. 290,000 compounds, 0.37% hits; further: potency means the concentration at half of the fitted maximal effect; on the % scale 0 is the no-effect control and ±100 the full control effect
Target sequence (Q27686 whole entry, looked up): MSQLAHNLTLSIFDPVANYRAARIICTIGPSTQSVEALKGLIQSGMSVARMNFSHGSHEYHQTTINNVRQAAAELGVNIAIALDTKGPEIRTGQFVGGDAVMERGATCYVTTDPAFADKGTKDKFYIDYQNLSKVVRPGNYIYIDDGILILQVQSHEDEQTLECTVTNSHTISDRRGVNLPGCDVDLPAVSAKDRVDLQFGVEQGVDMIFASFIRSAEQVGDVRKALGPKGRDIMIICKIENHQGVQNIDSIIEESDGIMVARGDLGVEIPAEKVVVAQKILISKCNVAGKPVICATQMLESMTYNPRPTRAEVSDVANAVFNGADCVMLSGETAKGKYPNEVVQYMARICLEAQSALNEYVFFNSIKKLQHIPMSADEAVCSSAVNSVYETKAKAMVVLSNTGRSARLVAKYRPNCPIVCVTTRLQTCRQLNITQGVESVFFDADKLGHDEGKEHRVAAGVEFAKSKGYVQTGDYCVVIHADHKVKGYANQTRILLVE
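In 50 mM imidazole pH 7.2 with 7 mM MgCl2, LmPK (0.1 nM) turned over PEP (0.5 mM) and ADP (0.1 mM) for 1 h at room temperature. Luciferase read-out of ATP.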
LmPK confirm = Blocks LmPK activity, confirmation assay; shares compounds with LmPK inh; purified LmPK, Kinase-Glo ATP luminescence, 1 h; Potency, µM (highest dose often 57.5 µM), for inactives: top-dose activity change, negative = inhibition, most hits filed as inhibitors; 150 compounds, 40% hits; AID 2559;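 active means compounds giving a full or partial concentration-response curve, as inhibitors or activators; inconclusive means weak, top-dose-only or unclear curve responses; inactive means no response at any tested dose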
* hit, by the source's call; ? = inconclusive; · = no result shown; [ ] = remark or other dose. Unless noted, the call rests on the fitted dose curve; in most records, active means well fitted curve in the direction sought with a large enough effect; inconclusive means small, poorly fitted or top-dose-only effect, or another doubt; inactive means no such curve, though single readings can be large; an effect the other way counts as inactive or inconclusive.

SMILES | NS1 function inh | TbPYK inhibitor | FBPA Giardia inh | AMA1 RON2 block | LmPK inh | LmPK confirm
O=C1C=CC(=O)N1CCCCCCN1C(=O)C=CC1=O | -44% | 10µM* | -2% | -1% | ? | ?
Cc1nc(N2CCOCC2)c2nc(-c3ccccc3)n(CC3CCN(C)CC3)c2n1 | · | · | -6% | · | · | ·
CCOC(=O)c1ccc(NC(=O)Nc2ccc3c4c(cccc24)C(=O)N3CC)cc1 | -15% | -12% | -15% | 2% | 2% | 2%
COc1cccc(NC(=O)CSc2nc3ccccc3cc2Cc2ccccc2)c1 | 12% | -5% | 2% | -3% | 1% | 3%
O=C(NC(=O)c1ccccc1)Nc1ccccn1 | -13% | · | · | · | 4.5µM* | 13µM*
O=C(Cn1c(SCC(=O)Nc2ccc(F)cc2)nc2ccccc21)NCc1ccc(Cl)cc1 | · | 7% | · | · | · | ·
CCOc1ccc(N2C(=O)CN=C2Nc2ccccc2Cl)cc1 | 10% | -4% | · | -2% | 3% | 2%
CNC1C(O)C(OC2C(N)CC(N)C(OC3OC(CN)=CCC3N)C2O)OCC1(C)O (stereo unspecified) | · | 7% | · | · | · | ·
Cc1ccnc(NC(=O)c2cc3ccccc3oc2=O)c1 | -1% | -10% | 2% | 1% | 7.9µM* | ?
Cc1ccnc(NC(=O)c2ccc3c(c2)OCO3)c1 | 0% | ? | -10% | -18% | 14µM* | 16µM*
Cc1ccc(CCNC(=O)c2c[nH]c3ccc(S(=O)(=O)Nc4cccc(C(F)(F)F)c4)cc3c2=O)cc1 | · | 2%[15.4 µM] | · | · | · | ·
Cc1ccsc1C(=O)Nc1nc2ccccc2[nH]1 | -33% | ? | -9% | 72% | 2.8µM* | 21µM*
COc1ccc(-c2nc3c(c4c2C[C@H](c2ccccc2)OC4)CN(C(=O)NCCc2c[nH]c4ccccc24)CC3)c(C)c1 | · | · | 1%[12.9 µM] | · | -10%[11.5 µM] | ·
Cn1c(N=Nc2ccccc2)nc2ccccc21 | -47% | 14µM* | -23% | -24% | 2.2µM* | 7.3µM*
CCOC(=O)CNS(=O)(=O)c1cc(-c2nn(C)c(=O)c3ccccc23)ccc1C | ? | -10% | -12% | 12% | 2% | 7%
O=C(Nc1nc2ccccc2[nH]1)c1ccccc1F | -15% | ? | -11% | 63% | 3.2µM* | 6.5µM*
CCOC(=O)c1ccc(N2N=C(C)/C(=C/C=C/c3ccco3)C2=O)cc1 | 15% | 1% | 0% | -11% | 0% | ·
COC(=O)c1ccc(Nc2nc(C)cc(C)n2)cc1 | -35% | -3% | 4% | -13% | -5% | -5%
COc1ccc(N=Nc2cnc(C)nc2-c2ccccc2)cc1 | -8% | 4% | -4% | ? | 0% | ·
Cc1cccc(NNC(=S)Nc2ccccc2)c1 | · | -4% | · | -22% | · | ·
O=C(/C=C/Nc1ccccc1Br)c1ccccn1 | -92% | ? | 4% | -1% | 5µM* | 21µM*
C=CCN(C)CCCCCCOc1ccc(C(=O)c2ccc(Br)cc2)c(F)c1 | · | · | -2% | · | · | ·
CC(C)CCNC(=O)c1ccc2c(c1)nc1n2CCCCC1 | · | 1% | · | · | · | ·
CCN1/C(=C/c2ccc3cccc(C)c3[n+]2CC)Sc2ccccc21 | -178% | -5% | 7% | -2% | -14% | -12%
Cc1ccccc1NC(=O)c1c(C)[nH]c(=S)c(C#N)c1-c1ccco1 | 25% | -17% | 12% | 60% | 16% | ·
SMILES | NS1 function inh | TbPYK inhibitor | FBPA Giardia inh | AMA1 RON2 block | LmPK inh | LmPK confirm
C[C@@H](C(=O)O)c1ccc(N2Cc3ccccc3C2=O)cc1 | · | · | 4%[21.7 µM] | · | · | ·
COCC(=O)N1CCC2(CC1)CN(c1cccc(-c3ccccc3)c1)C2 | · | -13% | 2% | · | · | ·
Clc1ccc(CSCCc2ccncc2)cc1Cl | -31% | · | · | · | · | ·
CO[C@@H]1COC(=O)C/C=C\[C@@H](C)[C@H](OC)COC(=O)[C@@H](C)COC(=O)C/C=C\[C@H]1C | · | · | 2%[12.9 µM] | · | · | ·
COc1ccc(/C(O)=C2/C(=O)C(=O)N(Cc3cccnc3)C2c2ccco2)cc1OC (stereo unspecified) | -5% | 0% | 9% | -9% | 0% | 4%
O=C(Nc1ccc(N2CCOCC2)cc1)c1cn2ccccc2n1 | 16% | ? | 9% | -17% | 2.8µM* | 16µM*
Nc1nc2c(ncn2[C@@H]2O[C@H](CO)[C@@H](O)[C@@H]2O)c(=[SH+])[nH]1.O=[N+]([O-])c1ccc(O)[c]([Hg])c1 | -6% | · | · | · | · | ·
CCOc1ccc(-c2csc(NC(=O)c3ccc(S(=O)(=O)N4CCc5ccccc5C4)cc3)n2)cc1 | 1% | 3% | 0% | 2% | 1% | ·
Cc1occc1C(=O)N/N=C/c1ccc2c(c1)OCO2 | -59% | ? | -7% | 38% | 4.5µM* | 16µM*
O=C1/C(=C\c2ccc(O)c(O)c2)Oc2c1ccc(O[C@@H]1O[C@H](CO)[C@@H](O)[C@H](O)[C@H]1O)c2O | · | · | -24% | · | · | ·
Cc1ccccc1N=CC1=C(O)c2ccccc2C1=O | -2% | ? | -12% | -19% | 4µM* | 15µM*
COc1ccc(C(=O)Nc2ccccc2C(=O)N/N=C/c2ccccn2)cc1OC | -7% | -10% | ? | 38% | ? | ·
Cc1ccc(Cn2nnc3c(=O)[nH]c(C4CCCN(C(=O)Nc5ccc(F)cc5F)C4)nc32)cc1 (stereo unspecified) | ? | 0% | -3% | -8% | 9% | 7%
Cc1c(C(=O)NCCC2=CCCCC2)oc2ccc(S(=O)(=O)N3CCOCC3)cc12 | -10% | -1% | -2% | -8% | 1% | ·
CN(C)c1ccc(N=Nc2nc3ccccc3n2C)cc1 | -34% | 14µM* | -10% | 4µM* | 4µM* | 3.7µM*
CC(C)(C)NC(=O)C(c1ccncc1)N(C(=O)Cn1nnc(-c2ccc(F)cc2)n1)c1ccccc1 (stereo unspecified) | -1% | 0% | -27% | 9% | 8.9µM* | -6%
COC(=O)C1=C(C)N(Cc2ccccc2)C(=O)/C1=C\c1ccco1 | 3% | -8% | -5% | -21% | -6% | ·
Cc1ccc(F)c(C2C3C=CCC(c4ccccc4)C3C(=O)N2Cc2ccccc2)c1 (stereo unspecified) | · | · | -2% | · | · | ·
CN(Cc1cccc(-n2cccn2)c1)Cc1cn(C)nc1-c1ccccc1F | -3% | 0% | 0% | 6% | -5% | -7%
COc1ccc(C(=O)Nc2cccc(OC)c2)cc1 | -50% | ? | -16% | 8% | ? | ?
O=C(N/N=C/c1cccc(O)c1)c1ccc(COc2cccc3cccnc23)cc1 | · | 7% | 7% | 7% | -3% | ·
Cc1ccc(NC(=O)CN2C(=O)CC(c3ccco3)Sc3ccccc32)cc1Cl (stereo unspecified) | · | 2% | · | · | · | ·
COC(=O)c1sc(NC(=O)c2ccoc2C)nc1C | 2% | -1% | -1% | -9% | 7.1µM* | 16µM*
Cc1ccc(S(=O)(=O)N2CCN(Cc3ccccc3C(F)(F)F)CC2)cc1 | -23% | -11% | ? | -2% | -8% | 4%
CSCC[C@@H]1NC(=O)[C@@H](NC(=O)[C@H](CCCNC(=N)N)NC(=O)[C@H](CC(C)C)NC(=O)[C@H](CCSC)NC(=O)[C@H](CC(=O)O)NC(=O)[C@H](Cc2ccccc2)NC(=O)[C@@H](N)CC(=O)O)CSSC[C@@H](C(=O)N[C@@H](Cc2c[nH]c3ccccc23)C(=O)N[C@@H](CCC(N)=O)C(=O)N[C@@H](Cc2ccc(O)cc2)C(=O)O)NC(=O)[C@@H]2CCCN2C(=O)[C@H](CCCNC(=N)N)NC(=O)[C@H](Cc2ccccc2)NC(=O)[C@H](C(C)C)NC(=O)[C@H](CCCNC(=N)N)NC(=O)CNC(=O)[C@H](CC(C)C)NC1=O | · | · | 1% | · | · | ·

Bioassay records as filed in PubChem.
